According to ChEMBL document CHEMBL3433997, “St. Jude Leishmania screening dataset” (2016):

Assays:
Type in all cases: functional
[1] = biological target: Solute carrier family 2, facilitated glucose transporter member 1 (Homo sapiens) (UniProt P11166); assay: ST_JUDE_LEISH: Cytotoxicity at 2uM final concentration against transgenic Leishmania Mexicana promastigotes LmGLUT1 that are glucose transport deficient and complemented with the human glucose transporter GLUT1. Activity is measured by DNA content using SYBR green in vitro
[2] = biological target: Hexose transporter 1 (Plasmodium falciparum) (UniProt O97467); assay: ST_JUDE_LEISH: Cytotoxicity at 2uM final concentration against transgenic Leishmania Mexicana promastigotes LmPfHT that are glucose transport deficient and complemented with the Plasmodium falciparum hexose transporter. Activity is measured by DNA content using SYBR green in vitro
[3] = biological target: Glucose transporter (Leishmania mexicana) (UniProt O61059); assay: ST_JUDE_LEISH: Cytotoxicity at 2uM final concentration against transgenic Leishmania Mexicana promastigotes LmGT2 that are glucose transport deficient and complemented with the L. Mexicana glucose transporter 2. Activity is measured by DNA content using SYBR green in vitro

Solute carrier family 2, facilitated glucose transporter member 1 (Homo sapiens), sequence (P11166 whole entry): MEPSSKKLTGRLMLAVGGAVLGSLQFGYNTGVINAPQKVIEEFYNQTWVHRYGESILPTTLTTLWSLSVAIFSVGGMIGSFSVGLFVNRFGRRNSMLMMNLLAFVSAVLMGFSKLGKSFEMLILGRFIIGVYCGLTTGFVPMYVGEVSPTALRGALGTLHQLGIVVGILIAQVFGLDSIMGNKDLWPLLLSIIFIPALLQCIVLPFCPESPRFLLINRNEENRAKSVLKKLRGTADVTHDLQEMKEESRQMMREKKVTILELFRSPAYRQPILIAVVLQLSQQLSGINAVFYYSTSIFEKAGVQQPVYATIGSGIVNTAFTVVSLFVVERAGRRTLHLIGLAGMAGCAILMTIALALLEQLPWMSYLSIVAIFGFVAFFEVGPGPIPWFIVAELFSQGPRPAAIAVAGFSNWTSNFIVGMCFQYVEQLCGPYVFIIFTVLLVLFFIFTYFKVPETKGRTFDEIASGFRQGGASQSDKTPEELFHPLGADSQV

CC(=O)Oc1c(Br)c(C)nc(C)c1-c1ccc(Oc2ccc(OC(F)(F)F)cc2)cc1
inhibition [1]: 1.58%
inhibition [2]: 0.11%
inhibition [3]: 0.37%

CN1CCN(CCCN(Cc2cccc(-c3ccc(CNCc4ccc5c(c4)OCO5)cc3)c2)C(=O)CCC2CCCC2)CC1
inhibition [1]: 51.2%
inhibition [2]: 45.7%
inhibition [3]: 34.4%

CCN(c1ccccc1)S(=O)(=O)c1ccc(NC(=O)c2cc(-c3cc(C)ccc3O)n[nH]2)cc1
inhibition [1]: -1.82%
inhibition [2]: 5.38%
inhibition [3]: -1.84%
